According to PubChem BioAssay (NCI):
This is part of a sample that, as a whole, favours compounds with a hit. Of some 83,000 tested, about 20% had one in any assay.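 Each cell line was grown in a 96-well plate and treated with one concentration of compound for 48 hours. Values below 10 were considered active.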 Calls of active or inactive are those of the source.

test system: MDA-MB-435 melanoma; experiment: NCI-60 one-dose screen, 48 h (100 = growth as untreated, 0 = no growth, -100 = all killed); conditions: 10 µM unless noted
Procedure: Growth inhibition of the MDA-MB-435 human Melanoma tumor cell line is measured as a screen for anti-cancer activity. Cells are grown in 96 well plates and exposed to the test compound for 48 hours. Compounds are tested at a single concentration, which is 10^-5 M for most compounds. The reported endpoint is percent growth (GI% or GIPRCNT), where numbers from 0 - 100% represent growth inhibition, and numbers from -100% - 0 represent cell death. For example, a value of 40 represents 60% growth inhibition. A value of 0 means no net growth occurred over the course of the experiment. A value of -40 indicates 40% of cells at the beginning of the experiment died by the end of the experiment. A value of -100 means all cells are dead at the end of the experiment.
NCI-60 Human Tumor Cell Lines Screen was performed using the standard one-dose NCI protocol, which is described in more detail at https://dtp.cancer.gov/discovery_development/nci-60/default.htm.
Compounds with GIPRCNT values below 10 were considered active. Activity score was based on GIPRCNT using the following formula: […]
Score is 0 for GIPRCNT values of 100 or above, 50 for GIPRCNT values of 0, and 100 for GIPRCNT values of -100.

SMILES | growth
Nn1c(SCC(=O)Nc2cc(Cl)c(Cl)cc2Cl)nnc1-c1cc(F)c(Cl)cc1Cl | 91.2% (inactive)
Cc1cccc(Cc2cnc(NC(=O)CCc3ccc(C)o3)s2)c1 | -23.1% (active)
Clc1ccc(OCc2nc(-c3ccccc3)n[nH]2)c(Cl)c1 | 97.7% (inactive)
CSc1nc(N)nc2c1ncn2C | 102% (inactive)
COC(=O)/C=C/C(=O)c1cc(C)cc(C)c1O | 103% (inactive)
CC(NCCC(c1ccccc1)c1ccccc1)c1ccccc1 (stereo not given) | 27% (inactive)
Nc1ncnc2c1c(C(F)(F)F)cn2[C@@H]1O[C@H](CO)[C@@H](O)[C@H]1O | 12.3% (inactive)
NS(=O)(=O)c1ccc(CCN2C(=O)/C(=C\c3ccc(Cl)cc3)C=C2c2ccc(Oc3ccccc3)cc2)cc1 | 78.8% (inactive)
N#Cc1c(N)nc2c(c1N)C(c1ccc(Cl)cc1)C1=C(CCCC1=O)N2c1sc2c(c1C#N)CCCC2 (stereo not given) | 112% (inactive)
CCNC(=O)Oc1ccc(/C(=C(/CC)Cc2ccccc2)c2ccc(OCCN3CCOCC3)cc2)cc1 | 49.9% (inactive)
CC(C)(C)OC(=O)N1CCN(CCn2cc(C(F)(F)F)c3c(Cl)ncnc32)CC1 | 47.1% (inactive)
CCOc1ccc(NC(=O)Nc2cc(C(C)C)ccc2C)cc1 | 85% (inactive)
O=C(NNC(=O)c1ccc([N+](=O)[O-])cc1)c1ccc([N+](=O)[O-])cc1 | 101% (inactive)
O=S(c1ccccc1)c1ccc2nnnn2n1 (stereo not given) | 108% (inactive)
C[C@H]1C=C(C[C@@H](O)CC#CC#CCCCCC[C@@H](O)[C@H]2CCC(=O)O2)C(=O)O1 | 111% (inactive)
COc1ccc2c(c1)nnn1c3ncccc3c(N=O)c21 | -5.59% (active)
COc1ccc(/C=C/C(=O)/C=C(/C=C/c2ccc(OC)c(OC)c2OC)OB(F)F)c(OC)c1OC | 0.716% (active)
CCc1ccc(C2=C/C(=C/c3ccc(Cl)cc3)C(=O)N2CCc2ccc(S(N)(=O)=O)cc2)cc1 | 36.7% (inactive)
O=[N+]([O-])c1cccc(C2c3ccccc3Oc3ccccc32)c1 | 98.1% (inactive)
c1ccc(OCC[P+](c2ccccc2)(c2ccccc2)c2ccccc2)cc1 | 4.66% (active)

SMILES | growth
COC(=O)Nc1nc2ccc(Sc3ccccc3)cc2[nH]1 | -45.2% (active)
O=C1OC(=O)C2C3CC(c4ccccc43)C12 (stereo not given) | 104% (inactive)
Cc1cccc(NCS(=O)(=O)O)c1 | 108% (inactive)
COc1ccccc1S(=O)(=O)Nc1ccc2c3c(cc(-c4ccoc4)nc13)C(=O)N2C | 32.8% (inactive)
COc1cc(NS(=O)(=O)c2ccc(N)cc2)ncn1 | 99.8% (inactive)
COc1cc(/C=C/C(=O)c2c(C)[n+]([O-])c3ccccc3[n+]2[O-])ccc1O | 78.6% (inactive)
O=C(N/N=C/c1ccccc1O)c1ccccc1O | 63% (inactive)
COc1ccc(CNc2nc3ccccc3c3c(=O)c4ccccc4sc23)cc1OC | 91.7% (inactive)
COc1ccc(-c2nnc(SCC(=O)Nc3ccc(C(=O)/C=C/c4ccccc4)cc3)o2)cc1OC | 92.7% (inactive)
CC(CN(C)C)CN1c2ccccc2CCc2ccccc21 (stereo not given) | 72.4% (inactive)
COc1cc(/C=C/C(=O)N2CCC=CC2=O)cc(OC)c1OC | 57.2% (inactive)
O=C(Nc1cccc([N+](=O)[O-])c1)Nc1cccc([N+](=O)[O-])c1 | 63.1% (inactive)
O=C(Cn1c2ccccc2c2ccncc21)N/N=C/c1cc(O)c(O)c(O)c1 | 111% (inactive)
CCOC(=O)C1=C(N)Oc2cc(OC)ccc2C1c1ccc(F)c(F)c1 (stereo not given) | -15.8% (active)
CCOC(=O)C(C)(CSSCC(C)(NC(=O)c1ccc2ccccc2c1)C(=O)OCC)NC(=O)c1ccc2ccccc2c1 (stereo not given) | 96.3% (inactive)
CCOC(=O)C1CN(Cc2ccccc2)C(=O)C1=O (stereo not given) | 98.6% (inactive)
CSc1ccc(C(=O)C[n+]2cccc(C)c2)cc1 | 104% (inactive)
CC(C)NCC(O)COc1ccc(CC(N)=O)cc1 (stereo not given) | 107% (inactive)
COc1ccc(SC2c3ccc(O)cc3Oc3nc(N)c(C#N)c(N)c32)cc1 (stereo not given) | 87% (inactive)
COc1ccc(OCC(O)CN2CCN(c3ccc(Cl)cc3)CC2)cc1 (stereo not given) | 106% (inactive)
